# Shown are actives, neighbours in structure and some others; about 17% of the full set was active somewhere.
# DT40 TDP1 no CPT = qHTS for Inhibitors of human tyrosyl-DNA phosphodiesterase 1 (TDP1): qHTS in cells in absence of CPT; 420,000 compounds, 15% hits; Potency, µM (series often up to 46.2 µM), for the others: at the highest dose activity change, negative = growth inhibition, actives largely listed as inhibitors; DT40 Tdp1-/- hTDP1 cells, no CPT, ATP luminescence, 48 h; note: % is set by controls: 0 for no effect and ±100 for the full control effect; nearly all actives have a fitted effect of over 55% in size
#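 DT40 Tdp1-/-;hTDP1 cells, no CPT (DMSO vehicle only), 400 cells/well; compounds pin-transferred; ≥48 hr, 37 °C; CellTiter-Glo 30 min RT dark, luminescence read.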
# TDP1 cell CPT = growth inhibition of DT40 Tdp1-/-;hTDP1 cells with camptothecin (screen for TDP1 inhibitors); chicken DT40 Tdp1-/-;hTDP1 cells + 20 nM CPT, ATP luminescence, 48 h; Potency, µM (highest dose often 46.2 µM), without a hit: top-dose activity change, negative = growth inhibition, usual class: inhibitors; 420,000 compounds, 12% hits; note: % is set by controls: 0 for no effect and ±100 for the full control effect; nearly all actives have a fitted effect of over 55% in size
#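 Cell growth measured by CellTiter-Glo luminescence after a minimum 48 h, 37 C compound exposure with 20 nM CPT in Tdp1-knockout DT40 cells stably expressing hTDP1, seeded 400/well; qHTS titration format.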
# TDP1 inh = blocks human tyrosyl-DNA phosphodiesterase 1 | Q9NUW8 | recombinant TDP1, AlphaScreen DNA substrate cleavage | Potency, µM (doses to about 130 µM), inactives show at the highest dose activity change, negative = inhibition, usual class: inhibitors | 350,000 compounds, 0.28% hits | AID 485290; note: % is set by controls: 0 for no effect and ±100 for the full control effect; nearly all actives have a fitted effect of over 40% in size
# Target sequence (Q9NUW8 whole entry, looked up): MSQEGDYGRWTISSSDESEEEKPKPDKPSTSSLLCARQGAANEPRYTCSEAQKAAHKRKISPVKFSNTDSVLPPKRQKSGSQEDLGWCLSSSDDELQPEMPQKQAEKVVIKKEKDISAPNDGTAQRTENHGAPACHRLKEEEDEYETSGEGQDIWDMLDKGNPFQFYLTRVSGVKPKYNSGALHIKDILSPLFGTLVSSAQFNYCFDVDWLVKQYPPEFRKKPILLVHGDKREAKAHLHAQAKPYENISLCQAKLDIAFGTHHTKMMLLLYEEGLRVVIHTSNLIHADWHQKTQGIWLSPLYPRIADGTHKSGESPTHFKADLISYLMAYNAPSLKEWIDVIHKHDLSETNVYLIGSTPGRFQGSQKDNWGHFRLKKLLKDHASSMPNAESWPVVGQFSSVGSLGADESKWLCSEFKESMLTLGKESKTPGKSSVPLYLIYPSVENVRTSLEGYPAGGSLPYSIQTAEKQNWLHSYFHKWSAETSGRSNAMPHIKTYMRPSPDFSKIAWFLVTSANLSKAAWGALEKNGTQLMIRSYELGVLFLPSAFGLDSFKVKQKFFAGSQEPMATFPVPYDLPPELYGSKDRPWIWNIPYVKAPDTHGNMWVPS
#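 Tdp1 1 nM final; 15 min RT w/ cpd; substrate 15 nM, 5 min; beads 10 ug/ml, 10 min; AlphaScreen read. Neg ctrl: no enzyme.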
# ClpP mod = qHTS Assay for Activators of ClpP | purified B. subtilis ClpP, FRET peptide cleavage, 20 min | Potency, µM (titrated, usually from 57.5 µM), for the others: at the highest dose activity change, negative = active | 340,000 compounds, 1.9% hits | AID 651965, 2013; active = well fitted falling curve with a large enough effect; inconclusive = small, poorly fitted or top-dose-only effect; inactive = no such curve, though single readings can be large or run the other way; note: the source files actives as falling curves though it sought activators and does not explain the sign; nearly all actives have a fitted effect of over 65% in size
#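 Purified B. subtilis ClpP, 10 microg/mL final in Tris/HCl pH8 with KCl, BSA, glycerol and Tween-20, cleaved an Abz/nitrotyrosine-quenched decapeptide. Fluorescence (ex 320, em 430) was read at 0 and 20 min at room temperature. Delta was normalized to 5.8 microM ADEP and DMSO/no-enzyme controls.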
# Active calls of the source: *; ? = inconclusive; / = no result given; [ ] = dose if it differs, or a comment. Unless noted, calls come from the whole dose curve; as a rule, active = well fitted curve in the direction sought with a large enough effect; inconclusive = small, poorly fitted or top-dose-only effect, or another doubt; inactive = no such curve, though single readings can be large; an effect the other way counts as inactive or inconclusive. Potency is the fitted concentration of half-maximal effect.
SMILES,DT40 TDP1 no CPT,TDP1 cell CPT,TDP1 inh,ClpP mod
CN(C(=O)c1ccc(NC(=O)Cc2cccc(NC(=O)C3CCCN(C(=O)C4CCCC4)C3)c2)cc1)C1CCCC1 (centres undefined),?,21µM*,3%,-2%
COc1ccc(CNc2ccc(S(=O)(=O)N3CCN(C)CC3)cn2)cc1OC,-19%,-25%,0%,1%
COc1ccc(C2Nc3ccccc3C(=O)N2c2ccc(C)cc2)cc1Cn1nnc2ccccc21 (centres undefined),?,?,3%,32µM*
CCCc1cc(=O)oc2cc(C)c3c(-c4ccccc4)coc3c12,?,?,-11%,20µM*
Cc1ccc(N2CCN(C(=O)c3c(C)oc4ncnc(N5CCCCC5)c34)CC2)c(C)c1,7.3µM*,16µM*,-1%,-2%
O=C(/C=C/c1cnc2ccccc2n1)NC12CC3CC(CC(C3)C1)C2,?,?,4%,3%
COc1ccc(CCNC(=O)c2ccc(CSc3ccc(Cl)cc3)o2)cc1OC,13µM*,13µM*,/,0%
COc1ccc(OCc2nn[nH]n2)cc1,-6%,3%,/,-2%
CC12C(=O)N(c3nccs3)C(=O)C1C1C=CC2C1 (centres undefined),-17%,-4%,22µM*,2%
Cc1cc(N(C)Cc2ccccc2)nc(-c2ccccc2)n1,26µM*,?,-11%,1%
O=C(N/N=C/c1ccccc1O)C1CC(=O)N(c2ccc(F)cc2)C1 (centres undefined),5.8µM*,3.3µM*,/,/
COc1cc(OC)c2c(-c3cccc(-c4ccc(C(C)=O)cc4)c3)cc(=O)oc2c1,0.92µM*,1.2µM*,0%[56.1 µM],?
C=CCNc1ncnc2c1[nH]c1ccc(C)cc12,21µM*,29µM*,0%,16µM*
O=C(N/C(=C/c1ccc(Br)cc1)C(=O)N1CCCCC1)c1ccccc1F,?,?,-1%,-2%
O=C(Nc1ccc(OCc2ccccc2)cc1)Nc1ccccc1C(=O)NCCCN1CCOCC1,?,-12%,6%,/
CC1CN(C(=O)N2CCC(C(=O)NCCCc3ccccc3)CC2)c2ccccc2O1 (centres undefined),?,21µM*,-3%,0%
CCC(C)c1ccc(NC(=S)Nc2ccc(OC)cc2)cc1 (centres undefined),16µM*,23µM*,1%,1%
CC(Cc1cnccn1)NC(=O)c1cc(COc2ccc(F)cc2F)on1 (centres undefined),5%,?,3%,0%
COc1ccc(C(=O)COC(=O)CNS(=O)(=O)c2ccc(C)cc2)cc1,-5%,-8%,3%,1%
Cn1c(O)c(N=NC(=S)Nc2ccccc2F)c2cc(S(=O)(=O)N3CCOCC3)ccc21,5.8µM*,5.2µM*,9%,0%
FC(F)(F)c1cnc(-c2cnc3c(-c4ccc(Cl)cc4)cnn3c2)c(Cl)c1,?,?,3%,-2%
C/C(CC(=O)Nc1ccc(Cl)c(Cl)c1)=N\NC(N)=S,?,?,3%,-1%
COc1ccccc1Cc1c(-c2ccc(C#N)cc2)nc2c(Cl)cc(C(F)(F)F)cn12,15µM*,23µM*,/,-12%
COc1cc(NS(=O)(=O)c2ccc3[nH]c(=O)oc3c2)cc(OC)c1,1%,-10%,3%,/
Cc1cc(C)cc(NC(=O)CCc2nc3sc4c(c3c(=O)[nH]2)CCCC4)c1,10µM*,4.6µM*,/,0%
SMILES,DT40 TDP1 no CPT,TDP1 cell CPT,TDP1 inh,ClpP mod
Cc1ccc(S(=O)(=O)/N=C(\CCl)N2CCOCC2)cc1,16µM*,15µM*,3%,-3%
Cc1c(N=C2N=C(NC(=O)c3ccc(F)cc3)c3ccccc32)c(=O)n(-c2ccccc2)n1C,23µM*,16µM*,8%,/
O=C(NC1CC1)c1ccc(Cn2c(SCc3ccccc3F)nc3cccnc32)cc1,12µM*,21µM*,10%,5%
CCOC(=O)c1c(C)oc2ncnc(NCCc3ccccc3)c12,23µM*,21µM*,5%,0%
NC(=O)C1CCN(C(=O)CCC(=O)N2CCOc3ccc(Cl)cc32)CC1,0%,0%,/,-1%
CC(C)CCOc1ccc(C2CC(=O)N(C)C2=O)cc1 (centres undefined),-19%,-14%,1%,0%
CC(=O)Nc1ccc(-c2ccnc3c2CC(C(=O)NCC2CCOCC2)O3)cc1 (centres undefined),4.1µM*,4.6µM*,/,5%
O=C(CN1CCCC1)Nc1ccc(F)c(Cl)c1,0%,22%,3%,/
CC(=O)Nc1ccc(-c2cc(C(=O)O)c3ccccc3n2)cc1,25%,-8%,0%,4%
COc1ccc(CNc2nc3c(-c4cccc(C)c4)nnn3c3ccccc23)cc1,?,?,-1%,?
Nc1nc(N)c2snnc2n1,?,2%,/,-2%
O=C(N/N=C/c1cc([N+](=O)[O-])ccc1O)c1c[nH]c2ccccc12,?,?,12%,0%
Cc1ccccc1-c1cc(N(C)Cc2ccco2)ncn1,-8%,?,/,/
OC[C@H](S)CS,16µM*,8.9µM*,13µM*,0%
O=C(CN1CCCCCC1)Nc1ccc([N+](=O)[O-])cc1Cl,?,-13%,3%,10µM*
CN(CC(=O)N1CCN(c2ccccc2)CC1)C1CCCc2ccccc21 (centres undefined),?,-6%,8%,/
CCOc1ccccc1NC(=O)CC1Nc2ccccc2NC1=O (centres undefined),?,14%,-3%,25µM*
CCCCN1CN(Cc2ccccc2)CNC1=S,?,18µM*,0%,-1%
COc1cc(C2C(C#N)=C(N)N(c3cccnc3)C3=C2C(=O)CCC3)ccc1O (centres undefined),-1%,-1%,4%,1%
COc1ccc(C(=O)N2CCc3[nH]nc(-c4ccccc4)c3C2)cc1,?,-71%,6%,2%
O=C(O)c1ccc(CSC2CCCCC2)cc1,?,0%,/,/
CCC1=C2CC[C@H]3C(=O)N(CC(=O)OC)C(=O)[C@H]3[C@H]2[C@@]2(Cc3ccccc3)C(=NCCOC)OC(=O)N2C1=O,/,/,7%,/
Cc1cc(N2CCC(C(=O)N3CCN(c4cccc(C)c4C)CC3)CC2)n2ncnc2n1,21µM*,?,3%,0%
Cc1nn(C)c(C)c1NS(=O)(=O)c1ccc(Cl)cc1,-27%,-27%,0%,-5%
Cc1sc2ncnc(N3CCC(C(=O)Nc4nnc(CC(C)C)s4)CC3)c2c1C,23µM*,?,/,/
C[C@H](CO)N1C[C@H](C)[C@@H](CN(C)C(=O)Nc2ccc3c(c2)OCO3)Oc2ccc(NC(=O)Nc3ccc4c(c3)OCO4)cc2C1=O,0%,-25%,5%,-4%
CCOc1ccc(NC(=O)CCc2nc3cccnc3n2-c2ccccc2)cc1,?,?,1%,1%

# From PubChem
